Data as given in PubChem BioAssay (NCATS).
Records with an inconclusive call do not appear. Unless noted, calls come from the whole dose curve; as a rule, active = well fitted curve in either direction with a large enough effect (not every such curve was filed as active); inconclusive = small, poorly fitted or top-dose-only effect, or another doubt; inactive = flat fitted curve, though single readings scatter.

Tests used:
[1] = AP1 Signaling Pathway (AID 357); conditions: ME-180 AP-1-bla reporter, EGF-induced, beta-lactamase ratio, 5 h; at 17.2 µM (top of the series) unless noted;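 note: ME-180 reporter cells stimulated with EGF at its EC50 level; % is set by controls: 0 for no effect and ±100 for the full control effect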
Outline: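 Beta-lactamase reporter under AP-1 response element, ME-180 background. Stimulus: EC50 EGF. Compound exposure 5 h, 37 °C. Detection: CCF4, 2.5 h RT, 460/530 nm. Values: AC50 from titration.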

[2] = NFAT Signaling Pathway (AID 444); conditions: Jurkat NFAT-bla M1, carbachol, beta-lactamase ratio, 5 h; at 17.2 µM (top of the series) unless noted;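 note: carbachol stimulus at about its EC50 of 1 µM final; % is set by controls: 0 for no effect and ±100 for the full control effect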
Outline: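 Jurkat cells carrying an NFAT-driven β-lactamase reporter and co-transfected muscarinic M1 receptor were treated with compound plus carbachol (1 uM final, an EC50 level) for 5 h at 37 °C. CCF4 loading followed for 1 h at RT; 460/530 nm ratio gave %activity.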

[3] = Stat Signaling Pathway (AID 446); conditions: ME-180 (cervical carcinoma) SIE beta-lactamase reporter, IL-6 stimulated, 5 h; at 17.2 µM (top of the series) unless noted;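 note: ME-180 cervical cancer cells given 40 pM IL-6 alongside compound; SIE-controlled beta-lactamase reporter measured as 460/530 nm FRET emission ratio; % is set by controls: 0 for no effect and ±100 for the full control effect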
Outline: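 IL-6/STAT signaling read in ME-180 cells via an SIE beta-lactamase reporter. Stimulus was 40 pM IL-6 (its AC50) for 5 hrs, so both activation and inhibition register.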

[4] = target: Glucocorticoid receptor (Homo sapiens) (UniProt P04150); assay: GR-GFP Redistribution (AID 450;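 active = compounds whose dose series gives a full or clear partial fitted curve of increased nuclear translocation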; note: potency is the fitted concentration of half-maximal effect)
Chain of Glucocorticoid receptor (Homo sapiens) (P04150 whole entry, looked up): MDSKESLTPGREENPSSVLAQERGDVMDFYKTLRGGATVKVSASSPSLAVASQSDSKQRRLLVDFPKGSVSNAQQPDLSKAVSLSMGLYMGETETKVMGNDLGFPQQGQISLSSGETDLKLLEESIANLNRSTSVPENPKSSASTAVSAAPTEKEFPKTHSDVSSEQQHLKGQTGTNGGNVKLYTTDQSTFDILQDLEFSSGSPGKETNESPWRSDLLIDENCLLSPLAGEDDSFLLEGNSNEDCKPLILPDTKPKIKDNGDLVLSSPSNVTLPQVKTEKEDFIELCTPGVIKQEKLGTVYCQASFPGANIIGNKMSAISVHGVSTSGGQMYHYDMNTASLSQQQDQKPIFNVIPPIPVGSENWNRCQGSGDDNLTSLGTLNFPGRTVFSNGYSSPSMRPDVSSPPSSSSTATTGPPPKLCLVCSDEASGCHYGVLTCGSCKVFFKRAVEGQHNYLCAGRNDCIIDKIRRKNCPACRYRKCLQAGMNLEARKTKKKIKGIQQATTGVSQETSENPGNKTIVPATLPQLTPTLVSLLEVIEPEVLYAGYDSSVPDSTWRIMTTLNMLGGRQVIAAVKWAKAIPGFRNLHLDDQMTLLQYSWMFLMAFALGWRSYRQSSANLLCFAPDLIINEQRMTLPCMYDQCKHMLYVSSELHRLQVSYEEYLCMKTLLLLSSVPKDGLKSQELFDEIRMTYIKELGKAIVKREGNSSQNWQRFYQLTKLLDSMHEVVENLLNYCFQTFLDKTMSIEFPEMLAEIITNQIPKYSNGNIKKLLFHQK

CC(C)CC(=O)Nc1ccccc1N1CCCC1
inactive: activity change, negative = inhibition [1] 8.1% | activity change, negative = inhibition [2] 8.79% | activity, negative = inhibition [3] 0.417% | Potency [4] > 20.6 µM

Cn1c(=O)[nH]c2cc(Cl)cnc21
inactive: activity change, negative = inhibition [1] 7.54% | activity change, negative = inhibition [2] 3.47% | activity, negative = inhibition [3] 5.04% | Potency [4] > 20.6 µM

CCOC(=O)C1CCN(c2ncnc3c2cnn3-c2ccc(Cl)cc2)CC1
inactive: activity change, negative = inhibition [1] 0.357% | activity change, negative = inhibition [2] -16.1% | activity, negative = inhibition [3] 4.03% | Potency [4] > 20.6 µM

COc1ccc(OC)c(C2NC(=O)c3sc(=S)n(-c4ccccc4)c3N2)c1 (centres undefined)
inactive: activity change, negative = inhibition [1] -13.3% | activity change, negative = inhibition [2] -12.2% | activity, negative = inhibition [3] -13.8% | Potency [4] > 20.6 µM

O=C1CC(c2ccccc2)n2nc(N3C(=O)c4ccccc4C3=O)nc2N1 (centres undefined)
inactive: activity change, negative = inhibition [1] 0.103% | activity change, negative = inhibition [2] -10.6% | activity, negative = inhibition [3] -7.82% | Potency [4] > 20.6 µM

O=C(NCc1ccccc1)c1ccc(=O)[nH]n1
inactive: activity change, negative = inhibition [1] 2.35% | activity change, negative = inhibition [2] -2.12% | activity, negative = inhibition [3] 5.54% | Potency [4] > 20.6 µM

Cn1c(=O)c2c(nc(NCc3ccc4c(c3)OCO4)n2Cc2ccc(F)cc2)n(C)c1=O
inactive: activity change, negative = inhibition [1] -26% | activity change, negative = inhibition [2] -10.4% | activity, negative = inhibition [3] -22% | Potency [4] > 20.6 µM

Cc1c(C2Nc3ccccc3NC3=C2C(=O)CC(C)(C)C3)cnn1C (centres undefined)
inactive: activity change, negative = inhibition [1] -9.46% | activity change, negative = inhibition [2] -5.95% | activity, negative = inhibition [3] 14.2% | Potency [4] > 20.6 µM

CCOP(=O)(c1ccccc1)c1nc(-c2ccc(F)cc2)oc1N1CCCCC1 (centres undefined)
inactive: activity change, negative = inhibition [1] -11.9% | activity change, negative = inhibition [2] 3.09% | activity, negative = inhibition [3] 4.79% | Potency [4] > 20.6 µM

CC1(C)CC(=O)C2=C(C1)OC(N)=C(C#N)[C@@]21C(=O)N(CC(N)=O)c2ccccc21
inactive: activity change, negative = inhibition [1] 10.8% | activity change, negative = inhibition [2] 4.51% | activity, negative = inhibition [3] -18.4% | Potency [4] > 20.6 µM

C=C1C2(C(=O)Nc3nccs3)CCC(C2)C1(C)C (centres undefined)
inactive: activity change, negative = inhibition [1] -7.92% | activity change, negative = inhibition [2] 25.1% | activity, negative = inhibition [3] -0.516% | Potency [4] > 20.6 µM

C=CCNc1sc(C(=O)C2CC2)c(N)c1C#N
inactive: activity change, negative = inhibition [1] -5.75% | activity change, negative = inhibition [2] 4.81% | activity, negative = inhibition [3] -6.27% | Potency [4] > 20.6 µM

COc1nnnc2c1sc1nc(N3CCOCC3)c3c(c12)CC(C)(C)OC3
inactive: activity change, negative = inhibition [1] -3.49% | activity change, negative = inhibition [2] -9.1% | activity, negative = inhibition [3] -7.42% | Potency [4] > 20.6 µM

COc1ccc(OC)c(NC(=O)CSc2nnc(-c3ccco3)n2-c2ccc(C(=O)O)cc2)c1
inactive: activity change, negative = inhibition [1] -4.17% | activity change, negative = inhibition [2] 15.9% | activity, negative = inhibition [3] -4.38% | Potency [4] > 20.6 µM

Cc1nc2c(c(=O)n1CC1CCCO1)c1nc3ccccc3nc1n2CCC(C)C (centres undefined)
inactive: activity change, negative = inhibition [1] 6.32% | activity change, negative = inhibition [2] -6.4% | activity, negative = inhibition [3] -12.2% | Potency [4] > 20.6 µM

Cc1c(=O)n(OCc2c(F)cccc2F)c2ccccc2[n+]1[O-]
inactive: activity change, negative = inhibition [1] -5.17% | activity change, negative = inhibition [2] -0.573% | activity, negative = inhibition [3] 2.13% | Potency [4] > 20.6 µM

O=S(=O)(c1cccc2nsnc12)N1CCN(C/C=C/c2ccccc2)CC1
inactive: activity change, negative = inhibition [1] -6.7% | activity change, negative = inhibition [2] -13.3% | activity, negative = inhibition [3] -15.9% | Potency [4] > 20.6 µM

CC(=O)Oc1ccccc1C1OC(=O)c2ccccc2N1C(C)=O (centres undefined)
inactive: activity change, negative = inhibition [1] 14.3% | activity change, negative = inhibition [2] 12.4% | activity, negative = inhibition [3] 5.01% | Potency [4] > 20.6 µM

COC(=O)c1cc2c(=O)n3cccc(C)c3nc2n(Cc2cccnc2)c1=N
inactive: activity change, negative = inhibition [1] 7.65% | activity change, negative = inhibition [2] -10.7% | activity, negative = inhibition [3] 15.4% | Potency [4] > 20.6 µM

Cc1cccc(C)c1N1C(=O)C2ON(c3ccccc3)C(c3ccncc3)C2C1=O (centres undefined)
inactive: activity change, negative = inhibition [1] 1.5% | activity change, negative = inhibition [2] 11.5% | activity, negative = inhibition [3] -5.83% | Potency [4] > 20.6 µM

C/C(=N/n1cnnc1)c1cccnc1
inactive: activity change, negative = inhibition [1] -1.84% | activity change, negative = inhibition [2] -0.807% | activity, negative = inhibition [3] 16.1% | Potency [4] > 20.6 µM

COc1cc(NC(=O)NC(C)(C(F)(F)F)C(F)(F)F)cc(OC)c1OC
inactive: activity change, negative = inhibition [1] -9.62% | activity change, negative = inhibition [2] 19.4% | activity, negative = inhibition [3] -4.15% | Potency [4] > 20.6 µM

Cc1cc(=O)oc(C)c1C(=O)N1CCN(Cc2ccc3c(c2)OCO3)CC1
inactive: activity change, negative = inhibition [1] 6.44% | activity change, negative = inhibition [2] 17.1% | activity, negative = inhibition [3] 5.97% | Potency [4] > 20.6 µM

CCN(CC)CCN1C(=O)c2ccccc2NC1c1cc(OC)c(OC)c(OC)c1 (centres undefined)
inactive: activity change, negative = inhibition [1] 8.96% | activity change, negative = inhibition [2] 5.73% | activity, negative = inhibition [3] 10.5% | Potency [4] > 20.6 µM

Cc1nn(C)cc1CNC(=O)c1ccc(Br)o1
inactive: activity change, negative = inhibition [1] 5.3% | activity change, negative = inhibition [2] -0.512% | activity, negative = inhibition [3] 6.82% | Potency [4] > 20.6 µM

O=C(NCCCN1CCOCC1)C1(c2ccccc2)CCOCC1
inactive: activity change, negative = inhibition [1] 3.71% | activity change, negative = inhibition [2] -0.629% | activity, negative = inhibition [3] 5.62% | Potency [4] > 20.6 µM
